Assays:
Test in all cases: log2 ratio of Biotin-Ahx-Ub-VS probe labelling (fragment/DMSO); higher = less target engagement (more negative = stronger competition), active = hit call of the paper (q ≤ 0.05, log2 ratio ≤ -1)
Conditions in all cases: compound concentration: 200 uM; treatment time: 3 h
USP34 = USP34 (UniProt Q70CQ2)
How it was run: (§1)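 The table lists average log2 ratios of fragment over vehicle, from an unpaired t-test on global-median-normalised Spectronaut label-free quantities. Proteins with ≥2 unique peptides were used. Samples were HEK293T lysate (495 µg) treated in triplicate with fragment at 200 µM or vehicle for 3 h, then with Biotin-Ahx-Ub-VS (0.5 µM final) for 1 h, with labelled DUBs NeutrAvidin-enriched and run by diaPASEF LC-MS/MS.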

USP36 = biological target: T1, USP36 (UniProt Q9P275)
T1 sequence (whole entry): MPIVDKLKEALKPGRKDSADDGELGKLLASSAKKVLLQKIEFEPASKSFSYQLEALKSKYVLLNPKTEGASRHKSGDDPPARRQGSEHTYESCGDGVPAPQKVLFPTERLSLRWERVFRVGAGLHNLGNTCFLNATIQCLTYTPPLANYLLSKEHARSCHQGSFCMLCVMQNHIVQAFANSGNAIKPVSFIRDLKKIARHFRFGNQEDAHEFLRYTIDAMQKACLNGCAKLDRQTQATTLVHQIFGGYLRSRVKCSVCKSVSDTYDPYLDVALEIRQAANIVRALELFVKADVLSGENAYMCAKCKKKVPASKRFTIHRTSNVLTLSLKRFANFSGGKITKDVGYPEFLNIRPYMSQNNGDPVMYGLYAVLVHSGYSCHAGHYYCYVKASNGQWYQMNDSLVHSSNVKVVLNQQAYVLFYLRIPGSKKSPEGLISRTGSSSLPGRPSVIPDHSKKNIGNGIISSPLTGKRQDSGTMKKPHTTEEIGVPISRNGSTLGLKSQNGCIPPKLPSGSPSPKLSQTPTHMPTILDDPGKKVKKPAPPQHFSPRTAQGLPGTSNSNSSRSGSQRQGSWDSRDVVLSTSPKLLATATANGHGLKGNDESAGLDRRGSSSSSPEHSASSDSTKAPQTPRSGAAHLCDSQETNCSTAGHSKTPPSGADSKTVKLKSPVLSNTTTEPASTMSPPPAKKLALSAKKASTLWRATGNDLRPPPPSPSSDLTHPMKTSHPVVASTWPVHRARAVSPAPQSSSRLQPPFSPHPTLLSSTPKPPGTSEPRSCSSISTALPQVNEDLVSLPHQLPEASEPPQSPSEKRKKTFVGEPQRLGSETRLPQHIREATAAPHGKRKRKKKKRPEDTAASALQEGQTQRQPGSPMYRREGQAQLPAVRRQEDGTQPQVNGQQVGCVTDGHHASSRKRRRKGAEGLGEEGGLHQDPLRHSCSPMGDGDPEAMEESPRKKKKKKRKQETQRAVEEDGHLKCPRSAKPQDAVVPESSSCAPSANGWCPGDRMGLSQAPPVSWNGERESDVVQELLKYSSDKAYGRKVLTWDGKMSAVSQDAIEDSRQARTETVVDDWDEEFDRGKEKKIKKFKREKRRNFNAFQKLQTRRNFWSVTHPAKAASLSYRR
How it was run: as §1

USP38 = biological target: T2, USP38 (UniProt Q8NB14)
T2 sequence (whole entry): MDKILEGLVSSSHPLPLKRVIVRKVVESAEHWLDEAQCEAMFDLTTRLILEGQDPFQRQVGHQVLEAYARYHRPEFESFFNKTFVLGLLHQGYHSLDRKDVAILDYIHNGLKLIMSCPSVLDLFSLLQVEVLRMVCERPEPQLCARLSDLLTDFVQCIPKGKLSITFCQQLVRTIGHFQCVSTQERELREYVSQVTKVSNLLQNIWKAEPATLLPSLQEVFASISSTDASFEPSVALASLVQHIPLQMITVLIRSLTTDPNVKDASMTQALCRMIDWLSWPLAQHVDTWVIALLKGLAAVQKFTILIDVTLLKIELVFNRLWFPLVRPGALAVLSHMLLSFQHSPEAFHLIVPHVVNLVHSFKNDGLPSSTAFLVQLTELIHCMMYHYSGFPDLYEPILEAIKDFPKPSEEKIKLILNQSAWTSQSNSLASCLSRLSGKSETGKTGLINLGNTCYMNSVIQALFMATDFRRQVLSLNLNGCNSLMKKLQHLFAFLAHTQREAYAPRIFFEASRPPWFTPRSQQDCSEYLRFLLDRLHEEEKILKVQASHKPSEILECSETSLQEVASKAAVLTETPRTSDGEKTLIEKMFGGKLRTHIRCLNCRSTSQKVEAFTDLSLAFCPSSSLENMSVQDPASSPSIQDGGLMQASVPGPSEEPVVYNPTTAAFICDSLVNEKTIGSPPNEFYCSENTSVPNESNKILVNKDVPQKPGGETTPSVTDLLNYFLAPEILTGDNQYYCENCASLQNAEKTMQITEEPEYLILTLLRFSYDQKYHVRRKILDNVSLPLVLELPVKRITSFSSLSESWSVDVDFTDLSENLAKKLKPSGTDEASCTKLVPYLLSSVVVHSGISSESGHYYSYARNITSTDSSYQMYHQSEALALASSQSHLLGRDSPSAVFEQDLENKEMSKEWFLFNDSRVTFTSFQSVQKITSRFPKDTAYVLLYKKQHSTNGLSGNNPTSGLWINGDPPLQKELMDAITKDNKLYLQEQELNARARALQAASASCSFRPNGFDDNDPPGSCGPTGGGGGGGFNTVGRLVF
How it was run: as §1

USP39 = biological target: T3, USP39 (UniProt Q53GS9)
T3 sequence (whole entry): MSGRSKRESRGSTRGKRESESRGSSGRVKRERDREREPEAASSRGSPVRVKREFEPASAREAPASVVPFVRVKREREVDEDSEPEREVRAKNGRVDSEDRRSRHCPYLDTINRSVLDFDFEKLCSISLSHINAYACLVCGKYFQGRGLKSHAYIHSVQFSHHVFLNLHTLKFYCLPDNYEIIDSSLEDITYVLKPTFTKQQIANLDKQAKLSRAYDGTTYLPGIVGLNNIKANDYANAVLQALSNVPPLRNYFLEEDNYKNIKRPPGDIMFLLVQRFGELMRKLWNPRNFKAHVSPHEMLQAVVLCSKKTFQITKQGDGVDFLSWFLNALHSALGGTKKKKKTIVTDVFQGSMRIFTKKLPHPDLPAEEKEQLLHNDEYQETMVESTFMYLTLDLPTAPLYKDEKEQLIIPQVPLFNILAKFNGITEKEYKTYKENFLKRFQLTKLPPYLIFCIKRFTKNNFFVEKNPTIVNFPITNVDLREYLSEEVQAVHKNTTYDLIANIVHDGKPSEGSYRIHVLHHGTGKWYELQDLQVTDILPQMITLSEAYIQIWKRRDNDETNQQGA
How it was run: as §1

USP4 = biological target: T4, USP4 (UniProt Q13107)
T4 sequence (whole entry): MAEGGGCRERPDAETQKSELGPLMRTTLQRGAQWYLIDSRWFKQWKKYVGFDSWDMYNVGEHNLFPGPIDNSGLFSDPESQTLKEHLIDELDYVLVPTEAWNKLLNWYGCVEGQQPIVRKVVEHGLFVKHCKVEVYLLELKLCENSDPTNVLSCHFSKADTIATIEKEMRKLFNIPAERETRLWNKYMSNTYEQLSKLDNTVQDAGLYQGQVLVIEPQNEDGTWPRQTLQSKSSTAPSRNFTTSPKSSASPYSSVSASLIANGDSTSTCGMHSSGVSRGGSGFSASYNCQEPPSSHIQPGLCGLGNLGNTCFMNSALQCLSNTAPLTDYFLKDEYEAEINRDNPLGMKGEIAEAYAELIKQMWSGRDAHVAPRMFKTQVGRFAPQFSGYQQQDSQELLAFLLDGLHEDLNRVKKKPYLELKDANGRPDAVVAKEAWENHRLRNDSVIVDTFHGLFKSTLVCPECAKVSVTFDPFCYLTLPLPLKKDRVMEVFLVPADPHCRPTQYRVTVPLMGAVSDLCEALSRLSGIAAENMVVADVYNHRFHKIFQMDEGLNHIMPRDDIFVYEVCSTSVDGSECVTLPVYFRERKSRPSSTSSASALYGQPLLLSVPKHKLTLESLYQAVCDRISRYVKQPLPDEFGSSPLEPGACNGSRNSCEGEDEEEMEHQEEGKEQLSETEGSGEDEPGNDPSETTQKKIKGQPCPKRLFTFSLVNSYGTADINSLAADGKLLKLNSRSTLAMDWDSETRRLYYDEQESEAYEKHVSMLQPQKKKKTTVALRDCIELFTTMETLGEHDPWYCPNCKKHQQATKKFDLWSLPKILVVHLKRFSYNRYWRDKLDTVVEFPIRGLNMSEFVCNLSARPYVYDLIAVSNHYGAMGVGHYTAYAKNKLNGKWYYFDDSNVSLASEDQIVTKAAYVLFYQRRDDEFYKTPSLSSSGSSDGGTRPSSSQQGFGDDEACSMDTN
How it was run: as §1

Measured: log2 ratio of Biotin-Ahx-Ub-VS probe labelling

Chain of USP34 (Q70CQ2 whole entry, the tested form may be a part): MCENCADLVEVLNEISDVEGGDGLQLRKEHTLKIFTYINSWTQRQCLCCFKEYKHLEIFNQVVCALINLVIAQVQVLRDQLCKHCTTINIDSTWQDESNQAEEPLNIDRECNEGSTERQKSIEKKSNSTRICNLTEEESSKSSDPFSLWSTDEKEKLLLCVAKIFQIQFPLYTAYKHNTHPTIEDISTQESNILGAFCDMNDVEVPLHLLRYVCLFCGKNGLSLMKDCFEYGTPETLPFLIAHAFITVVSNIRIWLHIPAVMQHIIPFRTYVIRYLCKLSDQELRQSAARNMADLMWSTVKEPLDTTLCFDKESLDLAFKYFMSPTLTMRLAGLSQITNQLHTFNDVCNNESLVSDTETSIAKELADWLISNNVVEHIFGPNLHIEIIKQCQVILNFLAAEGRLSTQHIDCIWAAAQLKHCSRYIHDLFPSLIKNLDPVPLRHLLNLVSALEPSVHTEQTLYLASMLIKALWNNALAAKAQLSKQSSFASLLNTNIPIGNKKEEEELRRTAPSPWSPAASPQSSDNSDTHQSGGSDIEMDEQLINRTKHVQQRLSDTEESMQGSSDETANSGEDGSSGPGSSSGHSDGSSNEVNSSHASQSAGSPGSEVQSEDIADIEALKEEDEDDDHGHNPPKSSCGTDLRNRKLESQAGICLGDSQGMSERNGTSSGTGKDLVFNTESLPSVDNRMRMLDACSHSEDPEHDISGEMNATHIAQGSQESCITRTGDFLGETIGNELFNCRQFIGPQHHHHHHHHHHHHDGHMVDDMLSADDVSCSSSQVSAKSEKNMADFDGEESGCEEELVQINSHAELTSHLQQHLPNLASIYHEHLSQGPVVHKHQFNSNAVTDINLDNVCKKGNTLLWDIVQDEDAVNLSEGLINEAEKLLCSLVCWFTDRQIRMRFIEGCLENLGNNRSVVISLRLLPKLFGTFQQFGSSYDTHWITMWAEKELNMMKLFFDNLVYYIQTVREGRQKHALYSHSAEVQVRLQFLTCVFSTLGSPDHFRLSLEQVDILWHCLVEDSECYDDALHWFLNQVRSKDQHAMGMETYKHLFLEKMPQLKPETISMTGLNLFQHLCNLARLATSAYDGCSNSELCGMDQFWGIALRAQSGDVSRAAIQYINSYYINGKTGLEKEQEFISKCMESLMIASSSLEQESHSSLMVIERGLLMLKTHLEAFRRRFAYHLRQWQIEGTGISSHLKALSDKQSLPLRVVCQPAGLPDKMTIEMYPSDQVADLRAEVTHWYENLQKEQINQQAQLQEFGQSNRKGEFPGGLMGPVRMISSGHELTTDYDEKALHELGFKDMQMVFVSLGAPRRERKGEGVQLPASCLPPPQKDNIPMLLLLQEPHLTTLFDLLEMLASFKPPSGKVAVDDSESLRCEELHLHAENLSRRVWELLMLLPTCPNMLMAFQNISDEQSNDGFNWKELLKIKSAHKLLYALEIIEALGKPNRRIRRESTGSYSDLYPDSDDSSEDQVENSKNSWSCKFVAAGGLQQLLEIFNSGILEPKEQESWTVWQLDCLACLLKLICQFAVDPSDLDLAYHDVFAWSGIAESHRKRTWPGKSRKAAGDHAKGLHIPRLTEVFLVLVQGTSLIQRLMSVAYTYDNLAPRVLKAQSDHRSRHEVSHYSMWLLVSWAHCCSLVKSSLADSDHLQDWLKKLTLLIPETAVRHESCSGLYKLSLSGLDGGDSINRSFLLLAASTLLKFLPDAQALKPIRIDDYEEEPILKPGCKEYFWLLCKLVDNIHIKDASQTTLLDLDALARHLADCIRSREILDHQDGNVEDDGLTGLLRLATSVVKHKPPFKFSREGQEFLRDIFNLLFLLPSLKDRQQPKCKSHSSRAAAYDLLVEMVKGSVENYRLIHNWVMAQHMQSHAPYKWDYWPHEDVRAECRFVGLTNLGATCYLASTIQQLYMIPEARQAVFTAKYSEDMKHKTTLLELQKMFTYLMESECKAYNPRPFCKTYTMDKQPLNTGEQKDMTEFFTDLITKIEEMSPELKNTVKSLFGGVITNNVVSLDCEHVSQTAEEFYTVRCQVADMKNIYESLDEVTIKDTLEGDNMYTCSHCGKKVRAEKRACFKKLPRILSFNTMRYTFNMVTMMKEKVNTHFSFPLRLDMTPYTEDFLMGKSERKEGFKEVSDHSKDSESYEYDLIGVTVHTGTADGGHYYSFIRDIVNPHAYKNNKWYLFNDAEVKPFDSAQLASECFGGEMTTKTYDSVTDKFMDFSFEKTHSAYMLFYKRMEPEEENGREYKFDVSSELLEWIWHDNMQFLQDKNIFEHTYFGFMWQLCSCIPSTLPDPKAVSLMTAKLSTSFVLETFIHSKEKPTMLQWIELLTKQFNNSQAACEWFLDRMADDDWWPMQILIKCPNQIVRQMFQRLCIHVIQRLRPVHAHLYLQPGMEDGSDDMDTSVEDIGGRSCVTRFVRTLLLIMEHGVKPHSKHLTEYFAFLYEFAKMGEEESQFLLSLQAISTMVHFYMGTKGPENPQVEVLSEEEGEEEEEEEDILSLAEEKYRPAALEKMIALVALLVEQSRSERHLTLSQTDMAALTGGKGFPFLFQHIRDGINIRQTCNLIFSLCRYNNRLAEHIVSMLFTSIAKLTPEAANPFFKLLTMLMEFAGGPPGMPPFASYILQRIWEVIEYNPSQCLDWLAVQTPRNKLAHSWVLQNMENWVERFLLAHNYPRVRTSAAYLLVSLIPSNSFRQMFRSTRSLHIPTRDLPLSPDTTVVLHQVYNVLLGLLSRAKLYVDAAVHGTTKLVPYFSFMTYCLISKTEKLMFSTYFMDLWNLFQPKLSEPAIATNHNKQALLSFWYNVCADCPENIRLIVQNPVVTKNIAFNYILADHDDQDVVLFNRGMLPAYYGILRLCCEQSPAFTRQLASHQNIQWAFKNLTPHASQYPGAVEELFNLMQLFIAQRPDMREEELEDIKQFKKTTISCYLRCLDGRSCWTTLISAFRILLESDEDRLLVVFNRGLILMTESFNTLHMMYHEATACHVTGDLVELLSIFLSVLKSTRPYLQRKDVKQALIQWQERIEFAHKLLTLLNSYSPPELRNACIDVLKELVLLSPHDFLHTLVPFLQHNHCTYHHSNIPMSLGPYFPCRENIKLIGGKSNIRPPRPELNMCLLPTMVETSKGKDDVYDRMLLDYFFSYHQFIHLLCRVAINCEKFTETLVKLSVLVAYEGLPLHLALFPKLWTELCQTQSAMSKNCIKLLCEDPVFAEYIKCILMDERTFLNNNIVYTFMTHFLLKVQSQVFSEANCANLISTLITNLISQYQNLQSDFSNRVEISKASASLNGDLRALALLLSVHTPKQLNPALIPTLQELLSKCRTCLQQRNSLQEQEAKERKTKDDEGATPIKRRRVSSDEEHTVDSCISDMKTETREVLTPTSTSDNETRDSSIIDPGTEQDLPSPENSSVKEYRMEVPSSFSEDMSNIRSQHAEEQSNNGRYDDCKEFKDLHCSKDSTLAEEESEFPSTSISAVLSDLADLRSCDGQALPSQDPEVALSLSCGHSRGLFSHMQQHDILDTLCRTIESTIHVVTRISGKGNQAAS

Cc1ccccc1C1(CNC(=O)CCl)CCOCC1
inactive: USP34 0.051 | USP36 0.0925 | USP38 -0.0365 | USP39 -0.165 | USP4 -0.221
